Source: PubChem BioAssay AID720519 (National Center for Advancing Translational Sciences (NCATS), 2013)
Results filed as inconclusive are left out. Calls follow the shape of the dose curve; as a rule, active = well fitted activation curve with a large enough effect; inconclusive = small, poorly fitted or top-dose-only effect; inactive = flat fitted curve, though single readings scatter.

Experiment: qHTS for Inhibitors of Cell Surface uPA Generation: Confirmatory Assay for Cherry-picked Compounds; also: 0% is about no effect
Settings: cell surface uPA activity generation, qHTS confirmation; series mostly up to 115 µM; inhibition: at the top concentration
How it was run: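 RAW 264.7 cells at 4000/well, incubated overnight, then treated with compounds. After 24 h at 37 C, viability was read by ATPlite luminescence. An increase in signal indicates blocked uPA-dependent LF entry.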

inhibition, inactive:
CC1CCN(C2=C(NS(=O)(=O)c3ccc(Br)cc3)C(=O)c3ccccc3C2=O)CC1 -3.41%, CN(CC(=O)NCc1ccco1)CC(=O)Nc1c(Cl)cccc1Cl 0.0178%, Cc1ccc(-n2cccc2C(=O)NS(=O)(=O)c2ccc(C)cc2)cc1 0.439%, COCCCN1CC23C=CC(O2)C(C(=O)O)C3C1=O (stereo not drawn) -1.65%, CC(NC(=O)NC1CCCCC1)C(c1cccs1)N1CCN(C)CC1 (stereo not drawn) 1.87%, COc1ccc(NC(=O)CN2C(=O)CSc3ncccc32)cc1 0.189%, CC(C)Cn1cnc2c(N)nc3ccccc3c21 12.8%, O=C(CNC(=O)c1ccc(Br)o1)NNC(=O)c1ccccc1 -1.22%, CCC(C)C(NC(=O)c1ccccc1)C(=O)Nc1ccc(S(=O)(=O)Nc2cc(C)nc(C)n2)cc1 (stereo not drawn) -2.37%, CCN(C1CCS(=O)(=O)C1)S(=O)(=O)c1ccc2ccccc2c1 (stereo not drawn) -1.14%, Cc1cccc(C(=O)NC2CCN(CC(=O)N3CCOCC3)CC2)c1 -1.99%, CC1CC(C)CN(CCCNC(=O)CN2C(=O)CSc3ccc(S(=O)(=O)N4CCOCC4)cc32)C1 (stereo not drawn) 0.198%, Cc1nn(C)c(C)c1S(=O)(=O)N1CCC(C(=O)NC2CCCCCC2)CC1 -1.06%, COc1ccc(CN2CCNC(=O)C2CC(=O)NCC2CCOCC2)cc1C (stereo not drawn) -1.23%, COCCNC(=O)COCc1cc(-c2ccc3c(c2)OCO3)on1 -2.16%, Cc1cc(C)cc(S(=O)(=O)c2cn(C)c3cc(N4CCN(C)CC4)c(F)cc3c2=O)c1 -2.26%, Cc1cnc(C(=O)OCC(=O)Nc2ccc3c(c2)OCCO3)cn1 -0.779%, Cc1cccc(NC(=O)C2CCCN(S(=O)(=O)c3cccc4cccnc34)C2)c1 (stereo not drawn) -1.96%, Cc1ccc(Cl)cc1NC(=O)c1ccccc1OCC(=O)N1CCOCC1 1.32%, COC(=O)[C@]1(Cc2ccccc2)N[C@H](CN(C)C(=O)c2ccccc2)[C@@H]2C(=O)N(Cc3ccccc3)C(=O)[C@@H]21 3.58%, O=C(c1cc2cc([N+](=O)[O-])ccc2s1)N1CCOCC1 -2.48%, CCn1c(SC(C)C(=O)NC2CCCC2)nc2cc(S(N)(=O)=O)ccc21 (stereo not drawn) 6.22%, Cc1ccnc(N2CCN(C(=O)CSc3nc4ccccc4nc3N3CCC(C)CC3)CC2)c1 -3.35%, CCC(=O)Nc1nc(-c2cc([N+](=O)[O-])cs2)cs1 -0.373%, O=[N+]([O-])c1cccc2c(N3CCOCC3)ccnc12 -3.53%, CCCCN(CC(=O)NCc1ccc(F)cc1)C(=O)c1ccco1 1.54%, COc1ccc(OC)c(NC(=O)C2CCCN2C(=O)C2CCC(C)CC2)c1 (stereo not drawn) -0.18%, COc1ccc(C(=O)c2sc(Nc3ccccc3)nc2N)cc1 9.15%, C[C@H](CO)N1C[C@H](C)[C@H](CN(C)S(=O)(=O)c2cn(C)cn2)Oc2ccc(NC(=O)Nc3ccc(C(F)(F)F)cc3)cc2CC1=O 0.623%, COc1ccc(-c2cc(-c3ccccc3)nc3ncnn23)cc1 -2.6%, O=C(NCCCn1cccn1)C1CCC(=O)N(Cc2ccccc2F)C1 (stereo not drawn) -0.984%, Cc1cccc(CNc2ccc(C(CC(N)=O)NC(=O)c3cccc(Br)c3)cc2[N+](=O)[O-])c1 (stereo not drawn) -0.0467%, Cc1ccc(NC(=O)c2ccc(=O)[nH]n2)cc1S(=O)(=O)Nc1ccccc1Cl 1.5%, CC(=O)c1ccc(N=C2SCCCN2C(=O)C2CCCCC2)cc1 -2.64%, CCCOc1ccc(S(=O)(=O)NNC(=O)c2cc3ccccc3o2)cc1 -3.45%, O=C(COC(=O)c1ccc2ncsc2c1)NCc1cccc(Cl)c1 -3.9%, COc1ccc(CCN=c2c([N+](=O)[O-])nn(-c3cccc(C)c3)n2O)cc1OC -3.85%, COc1cc2oc(=O)ccc2cc1[C@H](O)[C@@H](O)C(C)(C)O -1.24%
